{
  "source": "PubChem BioAssay (NCATS)",
  "test": "qHTS assay to identify small molecules that stimulate interleukin-8 (IL-8) secretion (AID 651758)",
  "conditions": "HTRF ratio (665/615); series mostly up to 92.2 µM",
  "how_it_was_run": "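Quantitative HTS in THP-1 monocytic cells at 2000 cells per well, with 16 hrs compound incubation at 37 C. IL-8 in the medium was then quantified by HTRF immunoassay, read after 1-3 hrs at room temperature.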",
  "note": "Records with an inconclusive call do not appear. The source made the active and inactive calls. Calls come from the whole dose curve; as a rule, active = well fitted activation curve with a large enough effect in the signal ratio; inconclusive = small, poorly fitted or top-dose-only effect, or effect the other way, or a change in a side signal; inactive = flat fitted curve, though single readings scatter; the % refers to the signal ratio.",
  "data": [
    {"smiles": "COc1ccc2[nH]cc(CCNC(C)=O)c2c1", "values": [
      {"measurement": "outcome", "result": "inactive"}
    ]},
    {"smiles": "O=c1c(-c2ccc(O)cc2)coc2cc(O)cc(O)c12", "values": [
      {"measurement": "outcome", "result": "inactive"}
    ]}
  ]
}
